Shown is part of a subset that was picked to be rich in hits.
ST2 inh: IL1RL1 inhibition | Q01638 | AlphaLISA ST2-Fc/biotin-IL-33 interaction, 1 h | inhibition, % for hits at 17 µM | actives 2.3% (n = 78,000) | AID 1259354; in the data active = inhibition above about 30%
Target sequence (Q01638 whole entry, looked up): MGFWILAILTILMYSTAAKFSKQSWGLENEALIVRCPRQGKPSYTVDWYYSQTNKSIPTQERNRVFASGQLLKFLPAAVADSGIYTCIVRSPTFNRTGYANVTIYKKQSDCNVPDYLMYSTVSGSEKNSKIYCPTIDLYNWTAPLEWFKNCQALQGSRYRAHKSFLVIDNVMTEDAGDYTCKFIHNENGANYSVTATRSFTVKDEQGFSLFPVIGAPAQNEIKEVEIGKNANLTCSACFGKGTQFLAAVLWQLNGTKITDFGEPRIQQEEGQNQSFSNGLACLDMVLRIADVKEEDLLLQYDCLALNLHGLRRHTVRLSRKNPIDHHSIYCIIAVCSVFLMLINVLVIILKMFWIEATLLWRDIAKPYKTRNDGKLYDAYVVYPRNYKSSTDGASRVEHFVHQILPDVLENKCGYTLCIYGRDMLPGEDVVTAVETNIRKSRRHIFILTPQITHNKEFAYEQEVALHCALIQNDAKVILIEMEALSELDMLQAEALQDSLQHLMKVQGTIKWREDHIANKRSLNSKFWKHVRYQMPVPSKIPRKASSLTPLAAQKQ
Active calls of the source: *; i = inactive; ! = a repeat was not active.

SMILES | ST2 inh
CN(CCc1ccccc1)[C@@H]1[C@H](O)[C@H](CO)O[C@@H]1CNC(=O)Nc1ccc(F)cc1F | i
Cc1ccc2c(c1)N(C(C)C(=O)NC1CC1)C(=O)CO2 (stereo not drawn) | i
CCn1c(C(C)NC(=O)C(C)(C)C)nc2ccccc21 (stereo not drawn) | i
COCc1noc(CC2CN(c3nccc(C4CCCC4)n3)CCO2)n1 (stereo not drawn) | i
COc1cc2c(cc1OC)C(C(=O)Nc1ccc(C)c(F)c1)C(c1cccs1)N(C)C2=O (stereo not drawn) | i
O=C1OC(c2ccc(-c3ccccc3)cc2)=N/C1=C\c1ccccc1 | i
Cc1ccc(-c2ccc(C=C3C(=O)OC(C)(C(C)(C)C)OC3=O)o2)cc1[N+](=O)[O-] (stereo not drawn) | i
CC[C@H]1CN(S(=O)(=O)c2c(C)noc2C)CC[C@H]1CC(=O)NCCNC(C)=O | i
COc1cc(N/C=C(/C#N)c2nc(-c3ccc(F)cc3)cs2)c(OC)cc1Cl | i
CCCCOc1ccc(/C=C2\N=C(c3cccc([N+](=O)[O-])c3)OC2=O)cc1 | i
O=C(N1CCc2c(nc[nH]c2=O)C1)C1(Cn2cccn2)CC1 | i
O=C(CCCn1cnc([N+](=O)[O-])n1)Nc1cc(Cl)ccc1Cl | i
O=C(Nc1ccc(Cl)c(Cl)c1)[C@H]1[C@H](C(=O)O)[C@H]2C=C[C@@H]1C2 | i
CCc1ccccc1OCCN(C)C(=O)c1ccc(-n2cnnn2)cc1 | i
C=CCOc1ccc(Cl)cc1/C=C(\C#N)c1nc2ccccc2[nH]1 | i
CCSc1nc2c(c(=O)[nH]1)C(c1cccc(O)c1)C1=C(CC(C)(C)CC1=O)N2 (stereo not drawn) | i
CC1(C)COCN1S(=O)(=O)c1ccc(C(=O)Nc2nnc(-c3cccs3)o2)cc1 | i
O=C(C1CCN(S(=O)(=O)c2ccc(F)cc2)CC1)N1CCN(c2ccccc2)CC1 | i
Cc1cccc(C2=N/C(=C\c3ccc(Br)cc3)C(=O)O2)c1 | i
Cc1ccccc1OCCNS(=O)(=O)c1cccc([N+](=O)[O-])c1 | i
N#CC1=C(N)Oc2cc(N)ccc2C1c1ccc(Cl)cc1Cl (stereo not drawn) | i
Cc1nonc1OCC(C)(C)Nc1ccc(C(F)(F)F)cc1[N+](=O)[O-] | 36.0%*
Cc1cc(Nc2ccccc2)nc(Nc2ccc(NC(=O)c3ccccc3)cc2)n1 | 32.0%*
O=C(c1ccccc1Br)N1CCN=C1SCc1cccc([N+](=O)[O-])c1 | i
O=C(O)c1ccc(S(=O)(=O)c2ccccc2)cc1 | i
SMILES | ST2 inh
COc1ccc(C(=O)/C=C(\C)c2ccc(OC)cc2)cc1 | 43.0%*
Cc1cccc(C)c1NC(=O)N1CCN(CCn2c(C)nc3cccnc32)CC1 | i
COC(=O)[C@@H]1Cc2ncn(Cc3ccc(Cl)cc3)c2CN1Cc1ccc(F)cc1 | i
COc1ccc(C2CC(=O)Nc3c2ccc2ccccc32)cc1 (stereo not drawn) | i
COc1cc(/C=C2/NC(=O)NC2=O)cc(OC)c1O | i
COc1ccc(C(=O)N2N=C(c3cccc(Br)c3)CC2(O)C(F)(F)F)cc1 (stereo not drawn) | i
O=C1NC(=Nc2ccccc2)S/C1=C/c1ccc(O)c(O)c1 | 35.0%*
O=C(CSc1ncn[nH]1)c1ccc(Br)cc1 | i
CN1C[C@@H](NC(=O)CC(C)(C)C)C[C@H]1c1nc(-c2cnccn2)no1 | 34.0%*
O=C(CN1C(=O)/C(=C\c2cccc(Cl)c2)Sc2ccccc21)N1CCCCC1 | 33.0%*
O=c1[nH]c2c(s1)C1c3cc([N+](=O)[O-])ccc3OCC1CS2 (stereo not drawn) | i
Oc1cccc2ccc(/C=C/c3cc4c(cc3Cl)OCO4)nc12 | 32.0%*
COc1ccc(C2C3C(=O)N(C(C)C)C(=O)C3ON2c2ccc(Cl)cc2)c(OC)c1 (stereo not drawn) | i
O=C(CCC1=NS(=O)(=O)c2ccccc2N1)NCc1ccc2c(c1)OCO2 | i
CCC(C)(C)C(=O)NCc1cccnc1 | i
COc1cc(Br)c(/C=C2/C(=O)N(c3ccc(Cl)c(Cl)c3)N=C2C)cc1OC | i
CCCN1CCN(CCCNC(=O)C2CCN(S(C)(=O)=O)CC2)CC1 | i
Cc1cc(C)c(S(=O)(=O)N=C2C=CC(=O)c3ccccc32)cc1C | 47.0%*
CN1C[C@@H](NC(=O)c2ccccn2)C[C@H]1c1nc(-c2ccccn2)no1 | i
COc1ccc(/C=C2\C=C(c3ccc(Br)cc3)OC2=O)cc1[N+](=O)[O-] | i
COc1ccccc1-c1cc(C(F)(F)F)nc(N2CCN(C)CC2)n1 | i
CCOc1ccc2c(=O)c(-c3ccccc3)c(C(F)(F)F)oc2c1 | i
CCOC(=O)c1oc2ccccc2c1NC(=O)COc1ccccc1 | i
COc1cccc(Nc2ncnc3sc4c(c23)CCCC4)c1 | i
COc1cc2oc(-c3ccccc3)cc(=O)c2c(O)c1OC | i
SMILES | ST2 inh
CSc1cccc(NC(=O)c2cc3ccccn3n2)c1 | i
CCOc1ccc(C2=C/C(=C/c3ccccc3OC)C(=O)O2)cc1 | 46.0%*
O=C(Nc1nnc(C2CC2)o1)c1ccc(S(=O)(=O)N2CCOCC2)cc1 | i
Cc1nc(C(=O)Nc2ccc3c(c2)OCO3)cc2c1[nH]c1ccccc12 | 30.0%*
O=C1CSC(c2ccccc2)N1c1ccc(Cl)cc1 (stereo not drawn) | i
Cc1cc(C)n(-c2nc(-c3ccccc3)cc(-c3ccccc3O)n2)n1 | i
CN(C)c1ccc(/C=C2\N=C(c3ccccc3)OC2=O)cc1Br | 41.0%*
COc1ccc(-c2cc(NCc3cccnc3)nc3[nH]ccc23)cn1 | i
COc1ccccc1OCCOc1cccc(Cl)c1 | i
COc1ccc(NC(=O)CCc2c(C)n(C)c3cc(-c4ccccc4OC)nn3c2=O)cc1OC | i
COc1ccccc1C1C(C#N)=C(C(=C=[N-])C#N)NC(O)(C2CC2)C1[n+]1ccc(C)cc1 (stereo not drawn) | i
COc1ccc2cc3cc(C(=O)Nc4cccc(SC)c4)oc3nc2c1 | 34.0%*!
CC1=C(C(=O)OC2CCCCC2)C(c2ccc(Cl)c(Cl)c2)CC(=O)N1 (stereo not drawn) | i
N/C(=N/OC(=O)c1ccc([N+](=O)[O-])cc1)c1ccccn1 | i
CCCCn1cnc2c(cnn2-c2ccc(F)cc2)c1=O | i
COc1ccc(-c2nccn2CCc2c[nH]c3ccccc23)cc1O | i
Cc1ccc(CCNC(=O)CN2C(=O)/C(=C/c3ccccc3F)Sc3ccccc32)cc1 | i
O=C(NCCc1cn[nH]c1)C1CCCN(C2CCN(C(=O)C3CC3)CC2)C1 (stereo not drawn) | i
FC(F)(F)c1cccc(-c2ncnn2-c2ccc(Br)nc2)c1 | i
COC(=O)[C@@H]1Cc2ncn(Cc3ccc(Cl)cc3)c2CN1Cc1ccc(CO)o1 | i
Cc1ccccc1Oc1ncccc1CNC(=O)Cc1[nH]nc2ccccc12 | i
O=C(NCc1ccco1)c1cccc(Cl)c1Cl | i
COc1ccc2c(c1)C(C)=CC(C)(C)N2 | 42.0%*
CCCCNC(=O)c1cn(CC)c(=O)c2c1c1ccccc1n2C | i
O=C(CCc1ccco1)N1CCOC(CCCc2ccccc2)C1 (stereo not drawn) | i

Screening data: PubChem BioAssay, Paczesny and Yang Labs, IUPUI and University of Michigan
